D2 ag-1: activates the human D2 dopamine receptor; P14416; HEK293 T-REx D2 cells, calcium flux agonist mode; activation, % at 2 µM; 340,000 tested, 0.53% active; AID 485358;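 active = activation over 3 SD above normal in the single-dose calcium agonist read, cut at about 30% in these data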; note: 0% is about no effect
Target sequence (P14416 whole entry, looked up): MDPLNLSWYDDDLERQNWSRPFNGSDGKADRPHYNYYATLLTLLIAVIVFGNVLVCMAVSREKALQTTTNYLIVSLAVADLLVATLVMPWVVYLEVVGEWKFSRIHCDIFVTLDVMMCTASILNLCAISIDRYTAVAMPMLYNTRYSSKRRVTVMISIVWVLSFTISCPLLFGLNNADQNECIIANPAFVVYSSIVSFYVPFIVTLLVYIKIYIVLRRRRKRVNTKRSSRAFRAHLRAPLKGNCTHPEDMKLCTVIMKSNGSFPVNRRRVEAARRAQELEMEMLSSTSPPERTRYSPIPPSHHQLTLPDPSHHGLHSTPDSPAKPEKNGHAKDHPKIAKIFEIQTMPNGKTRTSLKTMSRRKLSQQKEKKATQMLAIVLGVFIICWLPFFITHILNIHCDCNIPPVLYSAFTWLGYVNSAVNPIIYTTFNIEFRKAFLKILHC
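Agonism is scored from calcium flux in a force-coupled, inducible HEK293 cell line expressing D2, read kinetically for 180 s after compound addition against dopamine controls.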
D2 PAM-1: D2 dopamine receptor (human) potentiation | 340,000 tested, 0.34% active | potentiation, % at 10 µM | HEK293 T-REx D2, calcium flux, EC20 dopamine potentiation | P14416;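 active = potentiation over 3 SD above the plate norm, cut at about 30% in these data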; note: 0% is about no effect
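Calcium flux readout, no-wash dye, 1 read/s. Inducible HEK293 Trex D2 line, overnight 30 C. Compound alone 180 s (agonist flags), then EC20 dopamine, another 180 s to score potentiation.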
D2 antag: antagonizes the human D2 dopamine receptor. inhibition, % at 10 µM. P14416. HEK293 TREx D2 cells, calcium flux, dopamine EC80. AID 485344. 340,000 tested, 2% active; in the data active = inhibition above about 30%; inactive = below that, where a call was filed; note: 0% is about no effect
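Compounds are added to dye-loaded, induced HEK293 T-REx cells coupled to calcium release via D2; after a 3 min kinetic read an EC80 dopamine stimulus is given and fluorescence is recorded for 3 more min.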
D2 PAM-2: potentiates the human D2 dopamine receptor allosterically; DiscoveRx D2 beta-arrestin cells, luminescence, 90 min; 100% = 57 uM dopamine signal; potentiation, % (test concentration not listed); 360,000 tested, 0.23% active; AID 624464; in the data active = potentiation above about 50%
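PathHunter beta-arrestin assay in DiscoveRx D2 cells. Compounds were added with an EC20 of dopamine (50 nM final) for 90 min at 37 deg C. Luminescence was read 1 h after detection reagent, with 57 uM dopamine as the EC100 control.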
D2 ag-2: agonists of human D2 dopamine receptor (beta-arrestin); DiscoveRx PathHunter D2 beta-arrestin, luminescence, 90 min; 100% = 57 uM dopamine signal; 360,000 tested, 0.084% active; activation, % (test concentration not listed); in the data active = activation above about 40%
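DiscoveRx PathHunter D2 beta-arrestin cells (2,100/well) attached overnight, then compound-stimulated 90 min at 37 C in HBSS/10 mM HEPES/0.1% Tween-20 buffer; beta-galactosidase complementation read by luminescence after 1 h at ambient temperature. Dopamine 57 uM final (EC100) as control.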
The depositor's hits bear a star; · = no result given. The list is not random: actives were taken first. Their share in the collection is about 2.4%.

SMILES	D2 ag-1	D2 PAM-1	D2 antag	D2 PAM-2	D2 ag-2
Cc1ccc(CN2CCC3CCC(C3)C2)c(O)c1 (stereo not given)	·	·	·	-4	-4
CCc1ccc(-n2nc(C)c3c2NC(=O)CSC3c2ccc(OC)cc2OC)cc1 (stereo not given)	-1	-19	·	·	·
CC(=O)N1CCC2(CC1)CC(=O)c1cc(OCC(=O)N3CCC4(CC3)OCCO4)ccc1O2	0	31*	0	2	2
CNCCc1ccc(O)c(O)c1	·	·	·	66*	76*
Cc1ccc(NC(=O)CN2C(=O)CN=C(c3ccccc3)c3ccccc32)c(C)c1	0	-5	·	·	·
CCC1(c2cccc(O)c2)CCCCN(C)C1 (stereo not given)	1	-9	39*	-3	-2
COc1ccc(C(=O)C2CCCN(C3CSCCSC3)C2)c(OC)c1 (stereo not given)	1	-15	57*	-18	2
CCCN1CCCC(C(=O)c2cc(C)c(OC)c(C)c2)C1 (stereo not given)	1	-27	86*	-13	-2
O=C1NC(=O)N(Cc2ccco2)C(=O)/C1=C/C=C/c1ccco1	7	-7	34*	1	-5
COC(=O)c1ccc(CN2CCN(Cc3ccccc3)CC2)cc1	0	-19	-5	-12	-1
O=C(Nc1cc(Cl)cc(Cl)c1)N1Cc2ccccc2-n2nncc2C1	·	·	·	0	-7
CC1OC(C[N+](C)(C)C)CC1O (stereo not given)	0	4	-15	-1	-1
O=[N+]([O-])c1ccc(NCc2ccc(Cl)cc2)c2ccncc12	0	-3	12	-1	5
ON1C2CCCCC2N(O)C1c1ccccc1F (stereo not given)	1	3	50*	-10	-4
Cc1cccc(NC2=NCCCS2)c1C	0	-10	38*	-6	2
Cc1ccc(Cl)cc1NC(=O)N(Cc1ccc2c(c1)OCO2)C1CCN(Cc2ccccc2)CC1	2	-19	·	·	·
COc1cccc(C2SCC(=O)Nc3c2c(C)nn3-c2ccc(C)c(Cl)c2)c1OC (stereo not given)	·	0	·	·	·
CCN1C(=O)NC(=O)/C(=C/c2cc(C)n(-c3sc(C)c(C)c3C#N)c2C)C1=O	-2	44*	-24	11	0
O=[N+]([O-])c1ccc(N2CCCCCC2)c2nonc12	85*	-20	11	-8	-4
CS(=O)(=O)Nc1ccc(Cc2noc(-c3ccc4[nH]cc(CCN)c4c3)n2)cc1	9	-6	40*	·	·
CN1C(=O)C(=Cc2cn(CC(=O)N3CCCC3)c3ccccc23)C(=O)N(C)C1=O	-1	31*	30*	-5	-3
CC(C)(C)c1ccc(C(=O)C2CCCN(C3CCC3)C2)cc1 (stereo not given)	0	-16	37*	-15	0
Cc1ccccc1-n1nc(C)c2c1NC(=O)CSC2c1ccccc1C(F)(F)F (stereo not given)	-1	-1	·	·	·
COc1ccccc1N1CCN(Cc2ccc(Cl)cc2Cl)CC1	-2	-30	35*	-35	0
FC(F)(F)c1ccc2c(c1)N(CCCN1CCN(CCCl)CC1)c1ccccc1S2	1	-26	75*	-44	-2
SMILES	D2 ag-1	D2 PAM-1	D2 antag	D2 PAM-2	D2 ag-2
c1ccc(CCCN2CCN(CCOC(c3ccccc3)c3ccccc3)CC2)cc1	·	·	·	-26	3
Cc1cc(C)cc(OCC(=O)Nc2ccc(Cl)cc2C(=O)c2ccccc2)c1	-1	-8	·	·	·
CCCCCCCCCOc1ccc2[nH]cc(CCN)c2c1	2	-18	13	·	·
CCOc1ccc(CN(CCc2ccc3c(c2)OCO3)Cc2ccc(CC)cc2)cc1	4	0	·	·	·
O=c1c2ccccc2nc(/C=C\c2ccc(F)cc2)n1-c1ccccc1F	0	-4	·	·	·
CCN(CC)c1ccc(/C=C/[N+](=O)[O-])cc1	57*	-7	1	4	-4
COc1cccc(NC(=O)c2cccn(Cc3ccccc3C)c2=O)c1	1	2	·	·	·
Cc1ncc([N+](=O)[O-])n1CCOC(N)=O	-1	5	38*	-11	-1
O=C(COc1ccccc1Cl)N1CCN(CCc2ccncc2)CC1	-1	19	·	·	·
Cn1cc(C(=O)OCC(=O)NC2CCCCC2)c2ccccc21	0	3	39*	-1	-6
COc1ccc(C)cc1NC(=O)c1cccn(Cc2cccc([N+](=O)[O-])c2)c1=O	·	-10	·	·	·
CN(C)C1(CNC(=O)Nc2ccc(Cl)c(Cl)c2)CCCCC1	3	-34	54*	-15	-2
Cc1ccc(N2C(=O)NC(=O)/C(=C\C=C\c3ccco3)C2=O)cc1	·	0	·	-3	0
O=C1Nc2ccccc2Sc2ccccc21	0	-1	2	-1	-3
O=c1[nH]c2ccccc2n1C1CCN(C(c2ccccc2OC(F)(F)F)c2nnnn2-c2ccc3c(c2)OCCO3)CC1 (stereo not given)	·	·	·	61*	10
COc1ccccc1N1CCN(Cc2ccc(Br)cc2)CC1	0	-21	94*	-66	-3
CCc1nn(CC(=O)N2CCC3(CC2)OCCO3)c(=O)c2cc3ccccc3n12	32*	-12	-5	-2	3
CN1CCc2c([nH]c3ccccc23)C1	0	-25	51*	-105	-4
CSc1ccc(CN2CCN(Cc3ccccc3Cl)CC2)cc1	-5	-31	70*	-26	-3
COc1ccc(-c2nc(CN3C(=O)CN=C(c4ccccc4Cl)c4cc(Cl)ccc43)c(C)o2)cc1OC	7	-3	·	·	·
Cc1ccc(NC(=O)Cn2cc(C(=O)c3ccccc3)c3ccccc32)cc1	0	7	·	·	·
CN1CCN(c2ccc([N+](=O)[O-])c(NCc3ccco3)c2)CC1	-1	-18	53*	-43	-2
O=C(COC(=O)Cc1ccccc1)Nc1nnc(-c2ccccc2)o1	0	-11	31*	-66	2
C=Cc1ccc(Cn2c(C)c(CNCCc3cc(OC)ccc3OC)c(C(=O)O)c2C)cc1	1	5	·	·	·
CN1CCN(c2ccccc2N)CC1	1	-6	-12	-14	0
c1ccc2c(CN3CCN(C4CCCCC4)CC3)c[nH]c2c1	0	-10	-10	-18	-1
CN1CCN(c2ccc([N+](=O)[O-])c(N)c2)CC1	0	-10	-1	-19	-5
